{"source": "PubChem BioAssay AID1224817", "about": "(Yan Lab, Georgia Cancer Center, Augusta University, 2016)", "note": "Values joined by “and” are separate entries in the source; they are usually repeats but may differ in a detail not shown here. Identical values can stand only once. The whole screen tested about 2,000 compounds, of which about 25 (1%) were called active.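 How the source made its calls: active means log2 luciferase ratio at or below -0.5849, meaning signal at two thirds of solvent-only control or lower; inactive means the rest.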 The entries come from a sample that favours actives as a whole.", "data": [{"experiment": "inhibitors of EIF4E gene expression, primary screen, cell-based, HT1080, luciferase reporter (AID 1224817);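 further: luciferase reports endogenous eIF4E expression since it is co-expressed from the native EIF4E locus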", "settings": "HT1080 EIF4E-luc2 knock-in reporter, 16 h, at 2.5 µM, stronger effect = lower value", "values": [{"smiles": "COC1C(O)C(C)OC(OC2C(Oc3cccc4c(O)c5c(=O)oc6ccc(C)c7c(=O)oc(c34)c5c67)OC(C)C(O)C2O)C1O", "note": "(stereo not given)", "log2 luciferase activity ratio": "-0.702 (active) and -0.391 (inactive)"}, {"smiles": "CC[C@](O)(C(=O)O)c1cc2n(c(=O)c1CO)Cc1cc3ccccc3nc1-2", "log2 luciferase activity ratio": "-0.308 (inactive)"}, {"smiles": "COc1cc(CCN)c(OC)c(OC)c1", "log2 luciferase activity ratio": "-0.289 (inactive)"}, {"smiles": "CC1CCC2(O)C3(C)CC4(O)OC2(C1O)C1(O)C3(O)C(OC(=O)c2ccc[nH]2)C(O)(C(C)C)C41C", "note": "(stereo not given)", "log2 luciferase activity ratio": "-0.662 (active) and 0.224 (inactive)"}, {"smiles": "c1ccc(CCN2CCCCCC2)nc1", "log2 luciferase activity ratio": "0.334 (inactive)"}, {"smiles": "CC(Cc1ccc(Cl)cc1Cl)NO", "note": "(stereo not given)", "log2 luciferase activity ratio": "0.563 (inactive)"}, {"smiles": "NC(CSC1c2ccccc2-c2ccccc21)C(=O)O", "note": "(stereo not given)", "log2 luciferase activity ratio": "-0.0184 (inactive)"}, {"smiles": "CC(=O)c1c(O)c(C)c(O)c(Cc2c(O)c3c(c(C(=O)/C=C/c4ccccc4)c2O)OC(C)(C)C=C3)c1O", "log2 luciferase activity ratio": "-1.16 (active)"}, {"smiles": "Cc1c2ccncc2c(C)c2c1[nH]c1ccccc12", "log2 luciferase activity ratio": "-1.19 (active)"}, {"smiles": "C[C@]12CC[C@H]3[C@@H](CCC4=CC(=O)CC[C@@H]43)[C@@H]1CC[C@@H]2OC1(O)C(=O)c2ccccc2C1=O", "log2 luciferase activity ratio": "-0.175 (inactive)"}, {"smiles": "CC(=N\\O)/C(C)=N/O.CC(=N\\O)/C(C)=N/O.CC(=N\\O)/C(C)=N/O.CC(=N\\O)/C(C)=N/O.[Cu].[Cu]", "log2 luciferase activity ratio": "0.204 (inactive)"}, {"smiles": "CC1=C2C(=O)[C@H]3[C@@H](CC=C4C[C@@H](O)CC[C@@]43C)[C@@H]2CC[C@]12O[C@@H]1C[C@H](C)CN[C@H]1[C@H]2C", "log2 luciferase activity ratio": "0.0474 (inactive)"}, {"smiles": "CC1=CC23C(COC(=O)C24CO4)C(C(=O)O)=CC3C1C", "note": "(stereo not given)", "log2 luciferase activity ratio": "-0.125 (inactive)"}, {"smiles": "O=C(c1ccccc1)C1C(c2ccccc2[N+](=O)[O-])N1C1CCCCC1", "note": "(stereo not given)", "log2 luciferase activity ratio": "-0.136 (inactive)"}, {"smiles": "Oc1c(Cl)c(Cl)c(Cl)c(Cl)c1Cl", "log2 luciferase activity ratio": "0.387 (inactive)"}, {"smiles": "O=C(Nc1ccc([As](=O)(O)O)cc1)Nc1cccc(Cl)c1Cl", "log2 luciferase activity ratio": "0.175 (inactive)"}, {"smiles": "COc1cc2c(cc1OC)C13CCN4C=C5CCOC6CC(=O)N2C1C6C5CC43", "note": "(stereo not given)", "log2 luciferase activity ratio": "0.124 (inactive) and 0.181 (inactive)"}, {"smiles": "COC(=O)C1=COC(C)C2CN3CCC4(C(=O)Nc5ccccc54)C3CC12", "note": "(stereo not given)", "log2 luciferase activity ratio": "0.122 (inactive)"}, {"smiles": "CC(=O)O[C@@H]1[C@@H](O)C2=C3[C@]4(C)[C@@H]1C(C)(C)C(=O)C[C@@H]4[C@]3(O)[C@H](OC(C)=O)[C@@]1(C[C@@H]1C)C2=O", "log2 luciferase activity ratio": "-0.11 (inactive)"}, {"smiles": "CCCCCC(O)C1C(=O)OC(C)C(O)/C=C/C=C/C=C/C=C/C=C(\\C)C(O)C(O)C(O)CC(O)CC(O)CC(O)CC(O)CC1O", "note": "(stereo not given)", "log2 luciferase activity ratio": "-0.286 (inactive)"}]}]}
